In PubChem BioAssay (Tox21):
Inconclusive results are not listed. Where a call stands in place of a potency, no number is given. The source made the active and inactive calls. Unless noted, the call rests on the fitted dose curve; in most records, active means well fitted curve in the direction sought with a large enough effect in the repeat runs; inconclusive means weak or mixed curves; inactive means no such curve, though single readings can be large; an effect the other way counts as inactive or inconclusive.

Columns and labels:
[1] = qHTS assay to identify small molecule agonists of the peroxisome proliferator-activated receptor delta (PPARd) signaling pathway - cell viability counter screen (AID 743211); further: nearly all actives have a fitted effect of over 55% in size; further: potency means the concentration at half of the fitted maximal effect
Summary of the method: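 HEK293H PPARd-bla, 3000 cells/well; 5 h preincubation 37C/5% CO2; cpd in DMSO, 17 h 37C; B/G FRET substrate 2 h RT; CellTiter-Glo 30 min RT, luminescence.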

[2] = qHTS assay to identify small molecule antagonists of the peroxisome proliferator-activated receptor delta (PPARd) signaling pathway - cell viability counter screen (AID 743213); further: nearly all actives have a fitted effect of over 50% in size; further: potency means the concentration at half of the fitted maximal effect
Summary of the method: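 In this counter screen, HEK293H cells carrying a UAS-beta-lactamase reporter are co-treated with test compounds and 300 nM L165041 (final) for 17 h at 37 C; cell viability is quantified by CellTiter-Glo luminescence.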

[3] = qHTS assay to identify small molecule antagonists of the farnesoid-X-receptor (FXR) signaling pathway - cell viability counter screen (AID 743221; active means well fitted cell-killing curve with a large enough effect in the repeat runs, not every such curve was filed as active; further: nearly all actives have a fitted effect of over 50% in size)
Summary of the method: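 Luminescence from CellTiter-Glo measures cytotoxicity in GeneBLAzer FXR-UAS-bla HEK 293T cells. Cells were exposed to compounds with 50 uM chenodeoxycholic acid (final) for 16 h at 37 C, in wells also used for the reporter readout.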

[4] = qHTS assay to identify small molecule agonists of the vitamin D receptor (VDR) signaling pathway - cell viability counter screen (AID 743224); further: nearly all actives have a fitted effect of over 50% in size; further: potency means the concentration at half of the fitted maximal effect
Summary of the method: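 Plated VDR-bla cells (4 h, 37C) received compound, incubated 16 h, then LiveBLAzer substrate 2 h RT; CellTiter-Glo added afterwards, luminescence read at 30 min.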

[5] = qHTS assay to identify small molecule antagonists of the vitamin D receptor (VDR) signaling pathway - cell viability counter screen (AID 743225); further: nearly all actives have a fitted effect of over 50% in size; further: potency means the concentration at half of the fitted maximal effect
Summary of the method: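 Read-out: CellTiter-Glo luminescence measured 30 min after reagent addition at room temperature. Cells were VDR-bla HEK 293T exposed 16 h at 37C, 5% CO2, to compound with 3 nM final calcitriol agonist.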

[6] = qHTS assay to identify small molecule agonists of the NFkB signaling pathway (AID 1159509; active means well fitted curve in the direction sought with a large enough effect in the signal ratio in the repeat runs, not every such curve was filed as active; the % refers to the signal ratio; further: series mostly up to about 61 µM)
Summary of the method: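 NFkB-bla ME-180 cells with a beta-lactamase reporter under an NF-kB response element were plated overnight, treated with compounds in DMSO for 5 hr at 37 C, then loaded with FRET substrate for 1.5 hr at room temperature.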

[7] = qHTS assay to identify small molecule agonists of the endoplasmic reticulum stress response signaling pathway (AID 1159516; active means well fitted activation curve with a large enough effect in the signal ratio in the repeat runs, not every such curve was filed as active; the % refers to the signal ratio)
Summary of the method: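 An ESRE-bla HeLa cell assay: compounds were pin-transferred from DMSO onto overnight-plated cells and left 5 hr at 37 C. Substrate was then loaded for 2 hr at room temperature before reading fluorescence at 460 nm and 530 nm.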

[8] = qHTS assay to identify small molecule agonists of the endoplasmic reticulum stress response signaling pathway - cell viability counter screen (AID 1159517; calls by dose curve; further: nearly all actives have a fitted effect of over 50% in size; further: potency means the concentration at half of the fitted maximal effect)
Summary of the method: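 Luminescence readout: CellTiter-Glo, 30 min RT, same wells as the ESRE-bla reporter read. HeLa ESRE-bla, 1,500 cells/well, o/n 37 C; cpd 5 hr 37 C/5% CO2.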

[9] = qHTS assay to identify small molecule antagonists of the retinoid-related orphan receptor gamma (ROR-gamma) signaling pathway - cell viability counter screen (AID 1159520); further: nearly all actives have a fitted effect of over 50% in size; further: potency means the concentration at half of the fitted maximal effect
Summary of the method: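 Tet-on ROR gamma CHO cells (1,000/well) were plated 4 hr, given compounds in DMSO for 2 hr at 37 C, then induced with 1 uM final doxycycline for 16 hr. Viability was read as ATP by CellTiter-Glo luminescence after 30 min.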

[10] = qHTS assay to identify small molecule agonists of the AP-1 signaling pathway - cell viability counter screen (AID 1159525; calls by dose curve; further: nearly all actives have a fitted effect of over 55% in size)
Summary of the method: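 ME-180 AP-1-bla, 2500 cells/well, Opti-MEM + 0.5% dialyzed FBS; overnight 37 °C; cpd 15-pt titration, 5 h 37 °C; CellTiter-Glo 30 min RT; luminescence read; normalised to TOAB and DMSO controls.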

[11] = qHTS assay to identify small molecule agonists of the farnesoid-X-receptor (FXR) signaling pathway - cell viability counter screen (AID 743218); further: nearly all actives have a fitted effect of over 45% in size; further: potency means the concentration at half of the fitted maximal effect
Summary of the method: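 Parallel cytotoxicity test: compound-treated (16 h, 37 C) HEK 293T FXR-bla reporter cells were lysed with CellTiter-Glo and luminescence recorded.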

[12] = molecular target: Nuclear receptor ROR-gamma (Homo sapiens) (UniProt P51449); experiment: qHTS assay to identify small molecule antagonists of the retinoid-related orphan receptor gamma (ROR-gamma) signaling pathway (AID 1159521)
Summary of the method: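 CHO Tet-on RORγ, RORE-luc reporter. Cpd 2 h pre-incubation, then dox hyclate 1 uM final, 16 h, 37 C/5% CO2. ONE-Glo luminescence; decrease = antagonist.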

[13] = qHTS assay to identify small molecule agonists of the AP-1 signaling pathway (AID 1159526; calls by dose curve)
[14] = molecular target: Peroxisome proliferator-activated receptor delta (Homo sapiens) (UniProt Q03181); experiment: qHTS assay to identify small molecule agonists of the peroxisome proliferator-activated receptor delta (PPARd) signaling pathway (AID 743212; calls by dose curve)
Sequence of Peroxisome proliferator-activated receptor delta (Homo sapiens) (Q03181 whole entry, looked up): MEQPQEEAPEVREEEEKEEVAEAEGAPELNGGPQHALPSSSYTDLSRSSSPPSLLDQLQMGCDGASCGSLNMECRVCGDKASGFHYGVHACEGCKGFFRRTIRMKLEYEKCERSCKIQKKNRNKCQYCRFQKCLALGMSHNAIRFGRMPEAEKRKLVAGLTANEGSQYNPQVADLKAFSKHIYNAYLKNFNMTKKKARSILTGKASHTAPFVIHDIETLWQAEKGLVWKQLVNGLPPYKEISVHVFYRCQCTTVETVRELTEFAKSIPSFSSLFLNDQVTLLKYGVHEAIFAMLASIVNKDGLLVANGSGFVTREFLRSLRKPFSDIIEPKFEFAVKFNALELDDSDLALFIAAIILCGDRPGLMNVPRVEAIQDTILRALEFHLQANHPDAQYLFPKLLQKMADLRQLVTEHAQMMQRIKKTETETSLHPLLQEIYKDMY
Summary of the method: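 GeneBLAzer PPARd UAS-bla HEK293H cells (beta-lactamase reporter under UAS control), plated and rested 5 h at 37 C, then exposed to compounds in DMSO at 37 C; LiveBLAzer B/G FRET substrate added, 2 h room temperature, fluorescence read.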

[15] = molecular target: Peroxisome proliferator-activated receptor delta (Homo sapiens) (UniProt Q03181); experiment: qHTS assay to identify small molecule antagonists of the peroxisome proliferator-activated receptor delta (PPARd) signaling pathway (AID 743215; active means well fitted inhibition curve with a large enough effect in the signal ratio in the repeat runs, not every such curve was filed as active; the % refers to the signal ratio;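 further: cells stimulated with agonist L165041 at 300 nM final during compound exposure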; further: potency means the concentration at half of the fitted maximal effect)
Summary of the method: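 HEK293H UAS-bla, PPARd; agonist L165041 300 nM final with cpd in DMSO; 37 C 17 h; FRET substrate, RT 2 h; fluorescence intensity.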

[16] = molecular target: Bile acid receptor (Homo sapiens) (UniProt Q96RI1); experiment: qHTS assay to identify small molecule antagonists of the farnesoid-X-receptor (FXR) signaling pathway (AID 743217; active means well fitted inhibition curve with a large enough effect in the signal ratio in the repeat runs, not every such curve was filed as active; the % refers to the signal ratio; further: potency means the concentration at half of the fitted maximal effect)
Sequence of Bile acid receptor (Homo sapiens) (Q96RI1 whole entry, looked up): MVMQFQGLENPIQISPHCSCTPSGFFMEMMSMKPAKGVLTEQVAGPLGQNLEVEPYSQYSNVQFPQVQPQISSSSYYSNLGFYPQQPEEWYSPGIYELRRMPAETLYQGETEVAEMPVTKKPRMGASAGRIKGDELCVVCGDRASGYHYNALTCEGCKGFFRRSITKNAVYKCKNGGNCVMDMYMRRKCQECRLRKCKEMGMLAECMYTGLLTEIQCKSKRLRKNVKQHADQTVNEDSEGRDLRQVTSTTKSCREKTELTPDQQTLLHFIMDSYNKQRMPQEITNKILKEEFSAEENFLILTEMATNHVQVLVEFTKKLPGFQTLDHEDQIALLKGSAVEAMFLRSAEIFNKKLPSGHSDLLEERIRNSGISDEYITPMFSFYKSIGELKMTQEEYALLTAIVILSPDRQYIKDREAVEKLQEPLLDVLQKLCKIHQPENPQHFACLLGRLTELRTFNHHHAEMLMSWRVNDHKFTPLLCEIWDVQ
Summary of the method: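 GeneBLAzer FXR-UAS-bla HEK 293T, CDCA-stimulated (50 uM final). Compound treatment 16 h, 37 °C. Detection: beta-lactamase cleavage of B/G FRET substrate, fluorescence.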

[17] = molecular target: Bile acid receptor (Homo sapiens) (UniProt Q96RI1); experiment: qHTS assay to identify small molecule agonists of the farnesoid-X-receptor (FXR) signaling pathway (AID 743220; active means well fitted activation curve with a large enough effect in the signal ratio in the repeat runs, not every such curve was filed as active; the % refers to the signal ratio)
Summary of the method: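 Beta-lactamase reporter under UAS control in GeneBLAzer FXR HEK 293T cells (5000/well) measured with LiveBLAzer FRET substrate after 2 h at room temperature. Compound exposure lasted 16 h at 37C.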

[18] = molecular target: Vitamin D3 receptor (Homo sapiens) (UniProt P11473); experiment: qHTS assay to identify small molecule agonists of the vitamin D receptor (VDR) signaling pathway (AID 743222; calls by dose curve)
Sequence of Vitamin D3 receptor (Homo sapiens) (P11473 whole entry, looked up): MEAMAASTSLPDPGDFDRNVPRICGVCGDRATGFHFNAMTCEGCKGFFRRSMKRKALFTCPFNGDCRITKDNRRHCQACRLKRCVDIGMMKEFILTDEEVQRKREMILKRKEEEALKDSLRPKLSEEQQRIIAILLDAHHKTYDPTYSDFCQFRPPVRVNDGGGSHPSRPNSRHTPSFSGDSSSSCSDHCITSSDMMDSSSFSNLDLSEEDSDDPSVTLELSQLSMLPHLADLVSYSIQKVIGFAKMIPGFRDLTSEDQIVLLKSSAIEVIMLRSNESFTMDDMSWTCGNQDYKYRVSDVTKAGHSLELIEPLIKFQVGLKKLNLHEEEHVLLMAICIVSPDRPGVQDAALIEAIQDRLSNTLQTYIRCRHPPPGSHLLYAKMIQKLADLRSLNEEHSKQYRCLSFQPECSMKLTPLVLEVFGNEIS
Summary of the method: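 In VDR-bla cells, compound-induced beta-lactamase expression is quantified by FRET substrate fluorescence. Treatment lasts 16 h at 37C; substrate develops 2 h at room temperature.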

[19] = molecular target: Vitamin D3 receptor (Homo sapiens) (UniProt P11473); experiment: qHTS assay to identify small molecule antagonists of the vitamin D receptor (VDR) signaling pathway (AID 743223; active means well fitted inhibition curve with a large enough effect in the signal ratio in the repeat runs, not every such curve was filed as active; the % refers to the signal ratio; further: potency means the concentration at half of the fitted maximal effect)
Summary of the method: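 Antagonist mode uses 1alpha,25-dihydroxyvitamin D3 at 3 nM final as stimulus. VDR-bla cells receive compounds in DMSO, incubate 16 h at 37C, then a beta-lactamase FRET substrate for 2 h at room temperature before fluorescence measurement.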

Row | SMILES | Potency [1] | Potency [2] | Potency [3] | Potency [4] | Potency [5] | Potency [6] | Potency [7] | Potency [8] | Potency [9] | Potency [10] | Potency [11] | Potency [12] | Potency [13] | Potency [14] | Potency [15] | Potency [16] | Potency [17] | Potency [18] | Potency [19]
1 | O=c1cc(-c2ccccc2)oc2cc(O)cc(O)c12 | inactive | inactive | inactive | inactive | inactive | inactive | inactive | inactive | inactive | inactive |  |  |  |  |  |  |  |  | 
2 | CN1C[C@H](C(=O)N[C@]2(C)O[C@@]3(O)[C@@H]4CCCN4C(=O)[C@H](Cc4ccccc4)N3C2=O)C[C@@H]2c3cccc4[nH]cc(c34)C[C@H]21 | 23.7 µM (active) |  |  | 29.8 µM (active) |  | inactive | inactive | inactive |  | inactive | 26.6 µM (active) | inactive | inactive |  |  |  |  |  | 
3 | CCC(C)(C)OC | inactive | inactive | inactive | inactive | inactive | inactive | inactive | inactive | inactive | inactive | inactive |  | inactive | inactive | inactive | inactive | inactive |  | 
4 | CCC(=O)C1CC(C(C)C)CC=C1C (stereo not drawn) | inactive | inactive | inactive | inactive | inactive | inactive | inactive | inactive | inactive |  | inactive | inactive | inactive | inactive |  |  |  |  | 
5 | Nc1nc2ccc([N+](=O)[O-])cc2s1 |  |  | inactive | inactive |  | inactive | inactive | inactive | inactive |  |  |  |  |  |  |  |  |  | 
6 | Cc1cc2c(OCC(CNC(C)(C)C)OC(=O)c3ccccc3)cccc2[nH]1 (stereo not drawn) | inactive | inactive | inactive | inactive | inactive | inactive | inactive | inactive | inactive | inactive | inactive |  | inactive |  | inactive |  |  | inactive | inactive
7 | COc1cc(C(=O)NC2CCN(C)CC2)ccc1Nc1ncc2c(n1)N(C1CCCC1)CC(F)(F)C(=O)N2C | 11.3 µM (active) | 7.11 µM (active) |  | 15.9 µM (active) | 7.11 µM (active) | inactive | inactive | 50.4 µM (active) | 22.3 µM (active) |  | 17.9 µM (active) |  | inactive | inactive | 14.2 µM (active) | 22.5 µM (active) |  | inactive | 6.34 µM (active)
8 | CN1CC(=O)N2[C@H](c3ccc4c(c3)OCO4)c3[nH]c4ccccc4c3C[C@@H]2C1=O | inactive | inactive | inactive | inactive | inactive | inactive | inactive | inactive | inactive | inactive | inactive |  | inactive | inactive | inactive |  |  | inactive | inactive
9 | CCC(=O)OC | inactive |  | inactive | inactive |  | inactive | inactive | inactive | inactive |  | inactive |  | inactive |  |  |  |  | inactive | inactive
10 | NCCNCCO | inactive | inactive | inactive | inactive |  | inactive | inactive | inactive | inactive | inactive | inactive |  | inactive | inactive | inactive | inactive | inactive | inactive | inactive
